Drawing on PubChem BioAssay AID588726 (The Scripps Research Institute Molecular Screening Center, 2011), this text covers inhibition for 66 compounds.

The campaign covered roughly 360,000 compounds. About 8,200 (2.3%) were called active. Cut-off read from the data, not from the text of the source: active = inhibition above about 27%; inactive = the rest. Only a selection was taken, and actives are over-represented in it overall.

In the test the target is Fructose-bisphosphate aldolase (Mycobacterium tuberculosis (strain ATCC 25618 / H37Rv)) (UniProt P9WQA3). Briefly: M. tuberculosis aldolase activity blockers – biochemical, fluorescence, strain H37Rv, primary screen (AID 588726).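 Note: 0% = vehicle and 100% = reference inhibitor.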 The note with it: purified M. tuberculosis FBA, fluorescence read-out, at 1 µM, active compounds read high.
Sequence of Fructose-bisphosphate aldolase (Mycobacterium tuberculosis (strain ATCC 25618 / H37Rv)) (P9WQA3 whole entry, looked up): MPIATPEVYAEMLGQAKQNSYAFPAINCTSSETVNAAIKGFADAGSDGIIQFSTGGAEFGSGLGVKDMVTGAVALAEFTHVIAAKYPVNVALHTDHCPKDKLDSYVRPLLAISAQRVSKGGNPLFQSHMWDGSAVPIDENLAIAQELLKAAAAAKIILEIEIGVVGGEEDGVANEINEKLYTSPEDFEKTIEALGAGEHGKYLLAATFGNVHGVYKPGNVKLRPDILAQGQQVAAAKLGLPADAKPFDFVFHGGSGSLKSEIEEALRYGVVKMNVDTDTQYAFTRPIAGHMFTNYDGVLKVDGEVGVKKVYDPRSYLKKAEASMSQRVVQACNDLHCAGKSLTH
`Clc1ccc(-c2nc3ccccn3c2CN2CCSCC2)cc1`: the inhibition is 0.24% (inactive). For `Cc1ccc(OCC(=O)NC(C)c2ccccc2)c([N+](=O)[O-])n1` (stereo unspecified), the inhibition is -3.72% (inactive). Take `Cc1[nH]nc(-c2ccc(OCc3cnn(-c4ccccc4)c3)cc2O)c1Oc1ccc(Cl)cc1`: the inhibition was 3.96% (inactive).

For `CCN1CCN(C(=O)c2cc3cc4ccc(OC)cc4nc3s2)CC1`, the inhibition was 43.9% (active).

Turning to `CC(=O)c1nn(-c2cccc(C(F)(F)F)c2)c(=O)[nH]c1=O`, the inhibition is 2.77% (inactive). The value for `CCCCCC(=O)Nc1ccc(S(=O)(=O)Nc2ccc(Cl)nn2)cc1` was -0.48% (inactive). On to `Brc1cnc2ccccc2c1N1CCCCC1`, for which the inhibition was 51.2% (active).

Consider `O=[N+]([O-])c1ccc2c(c1)C(N1CCOCC1)/C(=C/C1(O)CCCCC1)O2` (stereo unspecified), for which the inhibition is -4.67% (inactive). As to `CCN(CC(=O)Nc1c(F)cccc1F)C(=O)c1ccc(-c2ccc(C(C)=O)cc2)o1`, the inhibition is 142% (active). Turning to `CSc1c(SCc2ccccc2)cnn(Cc2ccccc2)c1=O`, the inhibition is -0.17% (inactive).

Turning to `COc1ccc(CCNS(=O)(=O)c2ccc(F)cc2)cc1OC`, the inhibition was 0.71% (inactive).

`COC(=O)c1sc(-c2ccc(C(C)(C)C)cc2)cc1NC(=O)/C=C/C(=O)O`: the inhibition is 1.9% (inactive).

As for `CCCN(CC(=O)Nc1ccccc1C)C(=O)c1ccc(OCC(=O)N2CCOCC2)c(OCC)c1`, the inhibition was -1.46% (inactive). The value for `CCN1CCc2c(C#N)c(NCc3ccccc3)nc(NCCO)c2C1` was 33.9% (active); that for `O=C(CN1CCN(C(=O)C2CCCO2)CC1)Nc1c(Cl)cccc1Cl` (stereo unspecified) was -2.38% (inactive); that for `O=C(CCC1CCN(C(=O)c2cccc(Cl)c2F)CC1)Nc1ccccc1` was -0.26% (inactive). With `Cc1ccccc1C(=O)N1CCC(C(=O)Nc2ccc(S(=O)(=O)N(C)C(C)C)cc2)CC1`, the inhibition was 1.27% (inactive). `CNc1ccc(SC#N)cc1`: the inhibition was 2.17% (inactive). For the compound `CCCCN=C(N)/C(C(=O)OCC)=C(\O)c1ccc(OC)cc1`, the inhibition is -0.66% (inactive). In the case of `CCOC(=O)[C@H]1[C@H]2COc3cc(OC)ccc3[C@@H]2N2C(=O)CN(Cc3ccc(Cl)cc3)C(=O)[C@@]12C`, the inhibition was -3.3% (inactive). For `COc1cc(NC(=O)c2ccccc2NS(=O)(=O)c2ccc(Cl)s2)cc(OC)c1`, the inhibition is 2.51% (inactive). In the case of `CCOC(=O)CNc1nc2ccccc2n2c(C)nnc12`, the inhibition is -1.1% (inactive). In the case of `N#Cc1nc(COc2ccc(Cl)cc2)oc1N1CCCC1`, the inhibition is -2.71% (inactive). The value for `Cn1c(SCC(=O)Nc2ccc(Br)cc2F)nnc1-c1ccco1` was 1.98% (inactive); that for `CCc1ccc(Oc2coc3cc(O)ccc3c2=O)cc1` was 70.2% (active). With `CCc1ccc(-c2cc(C(=O)NN3CCN(C)CC3)c3ccccc3n2)cc1`, the inhibition is 0.75% (inactive). The value for `COCCn1c(=O)[nH]c2cc(C(=O)NCc3cccnc3)ccc2c1=O` was 12.2% (inactive). Regarding `CC(=O)Nc1ccc(-c2cn3cccnc3n2)cc1`, the inhibition was 566% [above what the read-out allows, likely interference] (active). The value for `CC(=O)C(C)n1cnc2scc(-c3ccc(C)cc3)c2c1=O` (stereo unspecified) was -0.72% (inactive); that for `Cc1ccc(S(=O)(=O)NCC(=O)OCC(=O)N2CCc3ccccc32)cc1` was 0.04% (inactive). The value for `COc1ccc(NC(=O)c2cc3nc(-c4ccccc4)cc(C)n3n2)cc1OC` was 1.45% (inactive).

For `CCCn1nc(NS(=O)(=O)c2ccc(F)cc2)c2cc3ccccc3nc21`, the inhibition is 1.96% (inactive). `OC[C@@H]1CN(Cc2cccs2)C[C@H](n2cnc3c(Nc4ccccc4)ncnc32)O1`: the inhibition was 44.8% (active). As to `O=S(=O)(c1cccc(C(F)(F)F)c1)N1c2ccccc2-n2cccc2C1c1cccnc1` (stereo unspecified), the inhibition was -0.16% (inactive). The value for `CC(=O)N1N=C(c2ccccc2)OC1c1cccnc1` (stereo unspecified) was -0.2% (inactive); that for `Clc1nc(NC2CCCC2)nc(N2CCOCC2)n1` was 2.59% (inactive); that for `Cc1cc(C(=O)OCC(=O)N2C(C)CCCC2C)c2ccccc2n1` (stereo unspecified) was 6.33% (inactive).

For `COc1ccc(-n2cnc3cc(NCc4ccco4)ccc32)cc1`, the inhibition was -1.49% (inactive). The value for `O=C(O)c1ccc(-n2nc(-c3ccccc3)c3ccccc3c2=O)cc1` was 2.23% (inactive); that for `CS(=O)(=O)N(CC(=O)N1CCOCC1)c1ccc2c3c(cccc13)CC2` was 9.05% (inactive). As for `O=C(NCCCN1CCOCC1)c1ccccc1NS(=O)(=O)c1ccc(F)cc1`, the inhibition was 2.85% (inactive). For `CC1CCCN(S(=O)(=O)c2ccc(-c3ccc(=O)[nH]n3)o2)C1` (stereo unspecified), the inhibition was 3.28% (inactive). The value for `CC(=O)c1ccc(N2CCN(CC(O)c3ccccc3)CC2)cc1` (stereo unspecified) was -0.54% (inactive).

With `O=C(NCc1ccccc1)C1CNCC(C(=O)NCc2ccccc2)C1` (stereo unspecified), the inhibition is -0.79% (inactive).

`CCCCCn1c(=O)c(C(=O)OCC)c(Cl)c2ccccc21`: the inhibition was 1.96% (inactive). The value for `CC(C)CC(=O)N=C1SC2CS(=O)(=O)CC2N1CCc1ccccc1` (stereo unspecified) was -1.54% (inactive). Turning to `CC(=O)NCC(=O)N1CCCC(C(=O)c2ccc3c4c(cccc24)CC3)C1` (stereo unspecified), the inhibition was 33.7% (active). Take `COc1cc(C2C(C#N)=C(C)NC3=C2C(=O)CC(C)(C)C3)ccc1O` (stereo unspecified): the inhibition is 0.13% (inactive).

As to `Cc1cc(N2C(=O)c3ccc(C(=O)NCc4ccccc4)cc3C2=O)no1`, the inhibition was 0.51% (inactive). The value for `CCCc1cc(=O)oc2c(C)c(OCC(=O)NCc3ccccn3)ccc12` was 0.52% (inactive); that for `O=C(OCC(=O)N1CCCCCC1)c1ccc(Br)c(S(=O)(=O)N2CCOCC2)c1` was -1.57% (inactive).

In the case of `Fc1ccccc1CNC(=S)Nc1ccc(Cl)cc1`, the inhibition is 0.3% (inactive). The value for `O=C(NC1CCN(Cc2ccccc2)CC1)c1cc(Br)c(Br)[nH]1` was 40% (active); that for `O=C(NCCO)c1cccc(-c2cccc3nccn23)c1` was 10.8% (inactive); that for `Cc1c(CN2CCCCC2)c(O)n(CCO)c(=O)c1C#N` was 2.47% (inactive). As to `COc1ccc(NC(=O)CN(C)C(=O)c2cc(-c3ccc(C)o3)nc3ccccc23)cc1`, the inhibition is 71.2% (active). The value for `COc1ccc(C)cc1NC(=O)CSc1nnc2ccc(-c3ccccn3)nn12` was 5.79% (inactive); that for `COc1ccc(C2CC(c3cccs3)=NN2c2ccc(F)cc2)cc1OC` (stereo unspecified) was 27.2% (active). The value for `C=CCn1cc(C(=O)NCc2ccc(Cl)cc2)c(=O)c2cc(S(=O)(=O)N(CC)CC)ccc21` was 3.32% (inactive). On to `Cc1ccc(S(=O)(=O)N2CCN(C(=O)COC(=O)c3c(C)cc(C)cc3C)CC2)c(C)c1`, for which the inhibition is -1.2% (inactive). The value for `Cc1cc(C)cc(Oc2c(C(F)(F)F)oc3cc(OCC(=O)O)ccc3c2=O)c1` was -1.51% (inactive); that for `Cc1ccc(S(=O)(=O)N2C[C@@H](C)[C@]3(C2)[C@H](O)[C@H](OC(=O)NCc2ccccc2)C[C@H]2C(=O)N(c4ccccc4)C(=O)[C@H]23)cc1` was 67.2% (active). For `O=C(Cc1ccccc1Cl)N1CCN(c2ccccn2)CC1`, the inhibition is 10.2% (inactive). The value for `CCC(C)n1[nH]c(=O)c2c(C)cc(C)nc21` (stereo unspecified) was 2.95% (inactive); that for `COCC(C)OC(=O)c1c(N)n(CCCN2CCOCC2)c2nc3ccccc3nc12` (stereo unspecified) was 104% (active). For the compound `C=CCOc1cccc(C2NC(=O)c3ccccc3O2)c1` (stereo unspecified), the inhibition was 5.49% (inactive).

The inhibition is the drop in the measured response relative to a control, in per cent.
